According to PubChem BioAssay (Tox21):
Records with an inconclusive call do not appear. Active and inactive are the calls of the source. The call rests on the fitted dose curve; in most records, active means well fitted curve in the direction sought with a large enough effect in the repeat runs; inconclusive means weak or mixed curves; inactive means no such curve, though single readings can be large; an effect the other way counts as inactive or inconclusive.

Key:
[1] = A CellTox Green Cytotoxicity Assay to monitor cytotoxicity in HEK293 cells - 40 hour (AID 1224871); further: nearly all actives have a fitted effect of over 45% in size
Outline: (§1)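 HEK293 cells premixed with CellTox Green dye were seeded at 600 cells/well and left 5 h at 37 C/5% CO2 before pin transfer of 23 nL compound in DMSO. Fluorescence from dye bound to dead-cell DNA was read during 40 h treatment.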

[2] = qHTS RealTime-Glo MT Cell Viability Assay in HEK293 cells - 16 hour (AID 1224872); further: top concentration of the series differs between compounds; nearly all actives have a fitted effect of over 50% in size
Outline: (§2)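 Assay medium contained NanoLuc luciferase plus cell-permeant prosubstrate, added with HEK293 cells at 600 cells/well. After 5 h at 37 C/5% CO2 compounds were added; plates stayed at 37 C for 40 h with serial luminescence reads.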

[3] = qHTS RealTime-Glo MT Cell Viability Assay in HepG2 cells - 8 hour (AID 1224873); further: nearly all actives have a fitted effect of over 55% in size
Outline: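 HepG2 cells (600/well) mixed with RealTime-Glo MT reagent, settled 5 h at 37 C/5% CO2 before compound addition. Nonlytic NanoLuc luminescence from viable-cell prosubstrate reduction read repeatedly during 40 h treatment at 37 C.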

[4] = qHTS RealTime-Glo MT Cell Viability Assay in HEK293 cells - 40 hour (AID 1224874); details: RealTime-Glo luminescence; max response: hits give low values; further: nearly all actives have a fitted effect of over 50% in size
Outline: (§3)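 HEK293 cells mixed with RealTime-Glo reagents (NanoLuc plus cell-permeant prosubstrate) at 600 cells/well, preincubated 5 h at 37 C/5% CO2, then given 23 nL compound in DMSO. Nonlytic luminescence from viable cells was read at 0, 8, 16, 24, 32 and 40 h.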

[5] = A CellTox Green Cytotoxicity Assay to monitor cytotoxicity in HEK293 cells - 24 hour (AID 1224875); further: series mostly up to about 77 µM; nearly all actives have a fitted effect of over 45% in size
Outline: as §1

[6] = A CellTox Green Cytotoxicity Assay to monitor cytotoxicity in HepG2 cells - 16 hour (AID 1224876); further: nearly all actives have a fitted effect of over 45% in size
Outline: (§4)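 HepG2 cells were seeded together with the CellTox Green dye at 600 cells/well, left 5 h at 37 C/5% CO2, then given compounds in DMSO. Fluorescence from dye bound to dead-cell DNA was read repeatedly over 40 h of treatment at 37 C.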

[7] = qHTS RealTime-Glo MT Cell Viability Assay in HepG2 cells - 32 hour (AID 1224877); further: nearly all actives have a fitted effect of over 55% in size
Outline: (§5)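 qHTS, HepG2, 600 cells/well, RealTime-Glo (NanoLuc + prosubstrate) added with cells; 5 h preincubation; DMSO compound addition; 37 C; luminescence at 0/8/16/24/32/40 h.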

[8] = A CellTox Green Cytotoxicity Assay to monitor cytotoxicity in HepG2 cells - 24 hour (AID 1224878); further: nearly all actives have a fitted effect of over 45% in size
Outline: as §4

[9] = A CellTox Green Cytotoxicity Assay to monitor cytotoxicity in HepG2 cells - 40 hour (AID 1224879); further: nearly all actives have a fitted effect of over 40% in size
Outline: as §4

[10] = qHTS RealTime-Glo MT Cell Viability Assay in HEK293 cells - 0 hour (AID 1224880)
Outline: as §3

[11] = A CellTox Green Cytotoxicity Assay to monitor cytotoxicity in HEK293 cells - 32 hour (AID 1224881); further: nearly all actives have a fitted effect of over 40% in size
Outline: as §1

[12] = A CellTox Green Cytotoxicity Assay to monitor cytotoxicity in HepG2 cells - 0 hour (AID 1224882); further: nearly all actives have a fitted effect of over 35% in size
Outline: as §4

[13] = A CellTox Green Cytotoxicity Assay to monitor cytotoxicity in HepG2 cells - 32 hour (AID 1224883); further: nearly all actives have a fitted effect of over 50% in size
Outline: as §4

[14] = A CellTox Green Cytotoxicity Assay to monitor cytotoxicity in HEK293 cells - 8 hour (AID 1224884); further: nearly all actives have a fitted effect of over 35% in size
Outline: as §1

[15] = qHTS RealTime-Glo MT Cell Viability Assay in HepG2 cells - 16 hour (AID 1224885); further: nearly all actives have a fitted effect of over 50% in size
Outline: as §5

[16] = qHTS RealTime-Glo MT Cell Viability Assay in HEK293 cells - 24 hour (AID 1224886)
Outline: as §2

[17] = qHTS RealTime-Glo MT Cell Viability Assay in HEK293 cells - 8 hour (AID 1224887)
Outline: as §3

[18] = A CellTox Green Cytotoxicity Assay to monitor cytotoxicity in HEK293 cells - 16 hour (AID 1224888); further: nearly all actives have a fitted effect of over 35% in size
Outline: as §1

[19] = qHTS RealTime-Glo MT Cell Viability Assay in HepG2 cells - 0 hour (AID 1224889); further: nearly all actives have a fitted effect of over 50% in size
Outline: as §5

[20] = A CellTox Green Cytotoxicity Assay to monitor cytotoxicity in HepG2 cells - 8 hour (AID 1224890); further: nearly all actives have a fitted effect of over 45% in size
Outline: as §4
On the % scale 0 is the no-effect control and ±100 the full control effect.

CC(=O)OCCc1ccccc1
inactive: Potency [1] | Potency [2] | Potency [3] | max response [4] 10.1% | Potency [5] | Potency [6] | Potency [7] | Potency [8] | Potency [9] | Potency [10] | Potency [11] | Potency [12] | Potency [13] | Potency [14] | Potency [15] | Potency [16] | Potency [17] | Potency [18] | Potency [19] | Potency [20]

C1CCC2OC2C1 (stereo not drawn)
inactive: Potency [1] | Potency [2] | Potency [3] | max response [4] 4.85% | Potency [5] | Potency [6] | Potency [7] | Potency [8] | Potency [9] | Potency [10] | Potency [11] | Potency [12] | Potency [13] | Potency [14] | Potency [16] | Potency [17] | Potency [18] | Potency [19] | Potency [20]

O=C(c1ccc(O)cc1)c1ccc(O)cc1
inactive: Potency [1] | Potency [2] | Potency [3] | max response [4] -22.8% | Potency [5] | Potency [6] | Potency [7] | Potency [8] | Potency [9] | Potency [10] | Potency [11] | Potency [12] | Potency [13] | Potency [14] | Potency [15] | Potency [16] | Potency [18] | Potency [19] | Potency [20]

COCCO
inactive: Potency [1] | Potency [2] | Potency [3] | max response [4] 11.8% | Potency [5] | Potency [6] | Potency [7] | Potency [8] | Potency [9] | Potency [10] | Potency [11] | Potency [12] | Potency [13] | Potency [14] | Potency [15] | Potency [16] | Potency [17] | Potency [18] | Potency [19] | Potency [20]

NC[C@H]1O[C@H](O[C@H]2[C@H](O)[C@@H](O[C@H]3O[C@H](CO)[C@@H](O)[C@H](N)[C@H]3O)[C@H](N)C[C@@H]2N)[C@H](O)[C@@H](O)[C@@H]1O
inactive: cytotoxicity increase [1] 9.35% [at 6.97 µM] | activity change, negative = cytotoxicity [2] 8.96% [at 6.97 µM] | viability change, negative = cytotoxic [3] 5.97% [at 6.97 µM] | max response [4] 12.1% | activity change [5] 8.95% [at 6.97 µM, hits give high values] | cytotoxicity increase [6] 10.8% [at 6.97 µM] | activity change, negative = cytotoxic [7] -15.9% [at 6.97 µM] | cytotoxicity [8] 10.9% [at 6.97 µM] | cytotoxicity increase [9] 9.32% [at 6.97 µM] | activity change, negative = cytotoxicity [10] 12.9% [at 6.97 µM] | cytotoxicity increase [11] 10.5% [at 6.97 µM] | cytotoxicity [12] 1.08% [at 6.97 µM] | cytotoxicity increase [13] 13.2% [at 6.97 µM] | cytotoxicity increase [14] 7.24% [at 6.97 µM] | activity change, negative = cytotoxic [15] 2.6% [at 6.97 µM] | activity change, negative = cytotoxicity [16] 13.6% [at 6.97 µM] | activity change, negative = cytotoxicity [17] 2.67% [at 6.97 µM] | activity change [18] 6.94% [at 6.97 µM, hits give high values] | activity change, negative = cytotoxicity [19] 17.3% [at 6.97 µM]

NC1CCN(c2nc3c(cc2F)c(=O)c(C(=O)O)cn3-c2ccc(F)cc2F)C1 (stereo not drawn)
inactive: Potency [1] | Potency [2] | Potency [3] | max response [4] -1.98% | Potency [5] | Potency [6] | Potency [7] | Potency [8] | Potency [9] | Potency [10] | Potency [11] | Potency [12] | Potency [13] | Potency [14] | Potency [15] | Potency [16] | Potency [17] | Potency [18] | Potency [19]

N#Cc1c(F)cccc1F
inactive: Potency [1] | Potency [2] | Potency [3] | max response [4] -15.1% | Potency [5] | Potency [6] | Potency [7] | Potency [8] | Potency [9] | Potency [11] | Potency [12] | Potency [13] | Potency [14] | Potency [15] | Potency [16] | Potency [17] | Potency [18] | Potency [19]

Cc1ccc(C(=O)C(C)CN2CCCCC2)cc1 (stereo not drawn)
inactive: Potency [1] | Potency [2] | Potency [3] | max response [4] 11.5% | Potency [5] | Potency [6] | Potency [7] | Potency [8] | Potency [9] | Potency [10] | Potency [11] | Potency [12] | Potency [13] | Potency [14] | Potency [16] | Potency [17] | Potency [18] | Potency [19] | Potency [20]

NC(=S)N/N=C/c1cccnc1
inactive: Potency [1] | Potency [2] | Potency [3] | max response [4] 6.57% | Potency [5] | Potency [6] | Potency [7] | Potency [8] | Potency [9] | Potency [10] | Potency [11] | Potency [12] | Potency [13] | Potency [15] | Potency [16] | Potency [18] | Potency [19] | Potency [20]

Cc1ccccn1
inactive: Potency [1] | Potency [2] | Potency [3] | max response [4] 4.7% | Potency [5] | Potency [6] | Potency [7] | Potency [8] | Potency [9] | Potency [10] | Potency [11] | Potency [12] | Potency [13] | Potency [14] | Potency [15] | Potency [16] | Potency [17] | Potency [18] | Potency [19] | Potency [20]

Cc1ccccc1N=Nc1ccc(N=Nc2c(O)ccc3ccccc23)c(C)c1
inactive: Potency [1] | Potency [2] | Potency [3] | max response [4] 1.3% | Potency [5] | Potency [6] | Potency [7] | Potency [8] | Potency [9] | Potency [10] | Potency [11] | Potency [12] | Potency [13] | Potency [15] | Potency [16] | Potency [17] | Potency [18] | Potency [19] | Potency [20]

CC1CCc2cc(F)cc3c(=O)c(C(=O)O)cn1c23 (stereo not drawn)
inactive: Potency [1] | Potency [2] | Potency [3] | max response [4] 7.68% | Potency [5] | Potency [6] | Potency [7] | Potency [8] | Potency [9] | Potency [10] | Potency [11] | Potency [12] | Potency [13] | Potency [14] | Potency [15] | Potency [16] | Potency [17] | Potency [18] | Potency [19] | Potency [20]

O=C(Cl)c1c(Cl)cccc1Cl
inactive: Potency [1] | Potency [2] | Potency [3] | max response [4] -14.9% | Potency [5] | Potency [6] | Potency [7] | Potency [8] | Potency [9] | Potency [10] | Potency [11] | Potency [12] | Potency [13] | Potency [15] | Potency [16] | Potency [17] | Potency [18] | Potency [19] | Potency [20]

CCOc1ccc(NC(=O)CC(C)=O)cc1
inactive: Potency [1] | Potency [2] | Potency [3] | max response [4] -6.1% | Potency [5] | Potency [6] | Potency [7] | Potency [8] | Potency [9] | Potency [10] | Potency [11] | Potency [12] | Potency [13] | Potency [14] | Potency [15] | Potency [16] | Potency [18] | Potency [19] | Potency [20]
